For 36 targets, log2 fold change results are on record in the supplement of paper PMC10849652.

Targets with a hit are over-represented here; the source holds about 8,800 in all. About 0.5% of all pairs of compound and target were hits. Unmarked numbers belong to inactive results.

Sequence of UniProt Q5T3J3 (Q5T3J3 whole entry, looked up): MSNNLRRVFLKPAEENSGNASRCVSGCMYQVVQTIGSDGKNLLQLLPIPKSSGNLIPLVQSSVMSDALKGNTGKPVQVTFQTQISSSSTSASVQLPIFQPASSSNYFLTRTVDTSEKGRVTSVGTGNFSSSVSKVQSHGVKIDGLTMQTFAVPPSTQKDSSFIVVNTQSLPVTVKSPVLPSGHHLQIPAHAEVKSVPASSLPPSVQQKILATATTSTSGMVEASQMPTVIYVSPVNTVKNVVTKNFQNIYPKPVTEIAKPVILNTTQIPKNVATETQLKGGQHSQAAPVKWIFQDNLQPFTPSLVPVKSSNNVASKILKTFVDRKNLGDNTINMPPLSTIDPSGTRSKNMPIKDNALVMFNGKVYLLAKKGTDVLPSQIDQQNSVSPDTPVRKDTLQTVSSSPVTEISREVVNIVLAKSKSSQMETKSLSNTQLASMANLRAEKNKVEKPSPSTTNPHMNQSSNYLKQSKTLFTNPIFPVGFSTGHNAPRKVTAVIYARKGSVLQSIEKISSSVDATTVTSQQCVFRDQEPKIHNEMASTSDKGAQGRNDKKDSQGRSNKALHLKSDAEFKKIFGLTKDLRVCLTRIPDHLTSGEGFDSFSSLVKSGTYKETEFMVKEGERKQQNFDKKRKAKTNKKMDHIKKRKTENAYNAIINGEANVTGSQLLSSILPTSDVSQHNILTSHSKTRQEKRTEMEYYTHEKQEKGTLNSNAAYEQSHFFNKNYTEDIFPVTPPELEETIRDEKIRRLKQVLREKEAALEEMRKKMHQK
Sequence of UniProt O15243 (O15243 whole entry, looked up): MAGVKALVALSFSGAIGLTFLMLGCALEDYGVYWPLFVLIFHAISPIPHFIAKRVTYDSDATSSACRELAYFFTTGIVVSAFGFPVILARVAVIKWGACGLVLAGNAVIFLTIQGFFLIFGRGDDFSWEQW
Sequence of UniProt Q71SY5 (Q71SY5 whole entry, looked up): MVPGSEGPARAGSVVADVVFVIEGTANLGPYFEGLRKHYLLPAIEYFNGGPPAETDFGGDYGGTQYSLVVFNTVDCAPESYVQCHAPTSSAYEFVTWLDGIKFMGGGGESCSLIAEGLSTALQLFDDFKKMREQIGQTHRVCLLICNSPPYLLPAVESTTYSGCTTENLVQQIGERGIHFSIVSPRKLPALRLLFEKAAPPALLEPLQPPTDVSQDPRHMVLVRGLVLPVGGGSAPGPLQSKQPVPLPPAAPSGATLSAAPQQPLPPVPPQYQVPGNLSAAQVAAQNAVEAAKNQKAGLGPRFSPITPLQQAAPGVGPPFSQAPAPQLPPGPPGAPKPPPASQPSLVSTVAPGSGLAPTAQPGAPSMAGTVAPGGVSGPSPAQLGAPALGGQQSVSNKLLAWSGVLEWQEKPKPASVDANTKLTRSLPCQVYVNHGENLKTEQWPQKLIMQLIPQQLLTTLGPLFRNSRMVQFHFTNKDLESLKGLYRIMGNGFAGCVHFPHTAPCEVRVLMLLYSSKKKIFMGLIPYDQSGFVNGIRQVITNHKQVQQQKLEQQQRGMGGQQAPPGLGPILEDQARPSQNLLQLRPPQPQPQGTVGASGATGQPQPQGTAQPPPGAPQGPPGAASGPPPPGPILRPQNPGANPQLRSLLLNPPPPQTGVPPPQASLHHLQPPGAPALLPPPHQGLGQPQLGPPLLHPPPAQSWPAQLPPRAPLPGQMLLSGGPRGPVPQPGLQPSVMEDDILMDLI
Sequence of UniProt Q7Z7M0 (Q7Z7M0 whole entry, looked up): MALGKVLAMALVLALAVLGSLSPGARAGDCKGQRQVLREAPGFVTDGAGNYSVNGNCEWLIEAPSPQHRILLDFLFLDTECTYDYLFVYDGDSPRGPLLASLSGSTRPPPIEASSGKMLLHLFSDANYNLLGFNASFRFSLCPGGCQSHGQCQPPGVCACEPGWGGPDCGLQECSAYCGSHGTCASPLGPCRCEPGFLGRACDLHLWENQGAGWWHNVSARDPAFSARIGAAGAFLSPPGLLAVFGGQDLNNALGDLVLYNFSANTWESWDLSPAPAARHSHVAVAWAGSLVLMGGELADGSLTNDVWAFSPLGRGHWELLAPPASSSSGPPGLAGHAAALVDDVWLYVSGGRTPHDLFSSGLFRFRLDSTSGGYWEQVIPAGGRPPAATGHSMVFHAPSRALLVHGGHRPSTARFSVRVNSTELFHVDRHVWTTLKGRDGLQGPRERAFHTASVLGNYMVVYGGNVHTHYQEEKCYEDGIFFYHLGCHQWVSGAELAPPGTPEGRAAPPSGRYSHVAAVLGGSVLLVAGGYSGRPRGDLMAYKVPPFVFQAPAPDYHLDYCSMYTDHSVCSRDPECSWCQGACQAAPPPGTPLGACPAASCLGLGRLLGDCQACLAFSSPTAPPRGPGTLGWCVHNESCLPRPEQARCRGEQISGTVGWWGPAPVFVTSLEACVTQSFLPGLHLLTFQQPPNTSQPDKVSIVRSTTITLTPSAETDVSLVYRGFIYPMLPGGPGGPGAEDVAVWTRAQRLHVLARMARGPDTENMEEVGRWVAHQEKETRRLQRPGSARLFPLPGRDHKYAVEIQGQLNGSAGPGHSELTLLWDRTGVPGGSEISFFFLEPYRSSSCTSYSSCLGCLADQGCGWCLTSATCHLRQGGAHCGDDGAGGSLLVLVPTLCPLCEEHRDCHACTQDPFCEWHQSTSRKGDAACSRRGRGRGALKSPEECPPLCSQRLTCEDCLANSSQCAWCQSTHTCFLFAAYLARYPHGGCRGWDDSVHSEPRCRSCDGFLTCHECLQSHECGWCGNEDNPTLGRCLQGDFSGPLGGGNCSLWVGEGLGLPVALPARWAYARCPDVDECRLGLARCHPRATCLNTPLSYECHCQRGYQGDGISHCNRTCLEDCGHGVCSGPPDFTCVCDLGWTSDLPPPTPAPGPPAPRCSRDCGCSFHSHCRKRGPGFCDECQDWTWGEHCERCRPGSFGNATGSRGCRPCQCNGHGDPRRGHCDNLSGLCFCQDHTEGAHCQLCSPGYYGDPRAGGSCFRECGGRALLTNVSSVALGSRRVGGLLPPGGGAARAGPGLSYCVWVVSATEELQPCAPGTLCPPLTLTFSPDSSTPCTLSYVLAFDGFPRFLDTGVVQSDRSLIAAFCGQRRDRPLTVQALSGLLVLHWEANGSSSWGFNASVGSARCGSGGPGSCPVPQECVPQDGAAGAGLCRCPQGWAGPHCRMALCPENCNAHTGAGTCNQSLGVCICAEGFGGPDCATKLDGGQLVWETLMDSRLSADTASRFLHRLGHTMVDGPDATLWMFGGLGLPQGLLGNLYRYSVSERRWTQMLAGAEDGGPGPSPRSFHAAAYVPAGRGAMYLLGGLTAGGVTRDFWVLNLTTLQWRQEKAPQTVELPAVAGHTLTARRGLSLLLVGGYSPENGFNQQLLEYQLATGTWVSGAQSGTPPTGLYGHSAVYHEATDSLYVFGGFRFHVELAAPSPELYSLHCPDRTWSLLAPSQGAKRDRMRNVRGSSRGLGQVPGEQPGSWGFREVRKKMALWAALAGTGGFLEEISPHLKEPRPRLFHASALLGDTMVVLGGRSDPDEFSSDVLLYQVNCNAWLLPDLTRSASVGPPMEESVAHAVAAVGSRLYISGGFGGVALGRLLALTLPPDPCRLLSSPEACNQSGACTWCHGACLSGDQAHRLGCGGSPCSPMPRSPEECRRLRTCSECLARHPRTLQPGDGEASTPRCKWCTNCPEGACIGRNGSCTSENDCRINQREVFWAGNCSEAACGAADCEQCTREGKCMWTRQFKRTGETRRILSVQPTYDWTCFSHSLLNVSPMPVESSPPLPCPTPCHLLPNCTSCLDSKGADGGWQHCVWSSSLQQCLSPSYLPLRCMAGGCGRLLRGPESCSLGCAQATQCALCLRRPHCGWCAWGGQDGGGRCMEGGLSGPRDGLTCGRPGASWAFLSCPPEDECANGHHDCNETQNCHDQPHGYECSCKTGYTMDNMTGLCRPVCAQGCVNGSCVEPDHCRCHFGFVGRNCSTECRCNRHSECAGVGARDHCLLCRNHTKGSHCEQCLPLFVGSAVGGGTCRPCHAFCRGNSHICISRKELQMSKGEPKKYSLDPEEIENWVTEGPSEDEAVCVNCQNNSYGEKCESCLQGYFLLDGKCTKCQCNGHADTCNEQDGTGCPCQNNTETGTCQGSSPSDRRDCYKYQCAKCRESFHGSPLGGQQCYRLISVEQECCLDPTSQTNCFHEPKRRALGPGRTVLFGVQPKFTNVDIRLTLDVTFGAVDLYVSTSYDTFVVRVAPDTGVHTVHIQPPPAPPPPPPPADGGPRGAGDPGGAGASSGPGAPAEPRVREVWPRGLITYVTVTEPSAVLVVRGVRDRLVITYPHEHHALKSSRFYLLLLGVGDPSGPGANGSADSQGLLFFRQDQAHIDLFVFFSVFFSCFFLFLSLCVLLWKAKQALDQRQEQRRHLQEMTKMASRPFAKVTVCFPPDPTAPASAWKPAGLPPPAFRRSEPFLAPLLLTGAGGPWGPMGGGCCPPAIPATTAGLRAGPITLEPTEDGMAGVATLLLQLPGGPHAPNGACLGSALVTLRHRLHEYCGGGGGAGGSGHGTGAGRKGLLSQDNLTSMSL
Sequence of UniProt P01116 (P01116 whole entry, looked up): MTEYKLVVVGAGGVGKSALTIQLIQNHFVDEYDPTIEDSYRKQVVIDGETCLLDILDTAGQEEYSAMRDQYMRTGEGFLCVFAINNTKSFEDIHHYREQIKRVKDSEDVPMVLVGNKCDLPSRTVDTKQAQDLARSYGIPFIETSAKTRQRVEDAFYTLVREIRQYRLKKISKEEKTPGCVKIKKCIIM
Sequence of UniProt Q16553 (Q16553 whole entry, looked up): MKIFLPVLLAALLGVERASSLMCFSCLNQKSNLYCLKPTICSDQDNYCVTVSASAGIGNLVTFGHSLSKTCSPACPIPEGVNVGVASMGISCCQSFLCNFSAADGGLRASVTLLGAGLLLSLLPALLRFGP
Sequence of UniProt Q8WXB1 (Q8WXB1 whole entry, looked up): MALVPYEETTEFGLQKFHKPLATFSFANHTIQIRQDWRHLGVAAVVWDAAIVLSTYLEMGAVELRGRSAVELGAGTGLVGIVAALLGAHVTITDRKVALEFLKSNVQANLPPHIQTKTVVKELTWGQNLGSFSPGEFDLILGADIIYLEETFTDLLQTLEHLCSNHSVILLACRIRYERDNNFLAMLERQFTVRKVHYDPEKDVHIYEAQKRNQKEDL

Compound in the first assay: C1CCN(C1)C(=O)NC2=CC=CC(=C2)NC3=NC=C(C(=N3)NCCC4=CN=CN4)Br
Put plainly: log2 fold change, soluble protein after heating vs DMSO (PISA); higher = thermal stabilisation; K562 lysate, 10 uM; active = over 0.2 and 3.5 SD of the protein, either way, in both replicates (recomputed). In short, it runs like this: (§1)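 Dounce homogenisation of K562 pellets in PBS pH 7.4 with 1 mM MgCl2 produced a crude extract, used at 1 mg/mL protein. Exposure to 10 μM compound lasted 30 min, and aliquots were then heated for 3 min across 48°C-58°C, pooled and brought to 0.5% NP-40 at 4°C. The supernatant after 21,000xg for 90 min was quantified by TMTpro 16plex LC-MS/MS with channel sums equalised. Duplicate values are given as log-two fold change in thermal stability relative to solvent controls.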
For MPDZ (UniProt O75970), the log2 fold change is -0.099.

For the target KIF3C (UniProt O14782), the log2 fold change is 0.158.

LRIF1 (UniProt Q5T3J3): the log2 fold change is -0.031.

As to MEGF8 (UniProt Q7Z7M0), the log2 fold change was -0.116.

Take MAN2B2 (UniProt Q9Y2E5): the log2 fold change was -0.01.

For MAP3K6 (UniProt O95382), the log2 fold change is 0.033.

Turning to MRPL27 (UniProt Q9P0M9), the log2 fold change is 0.023.

As for KIF18B (UniProt Q86Y91), the log2 fold change is -0.117.

For LGALS3BP (UniProt Q08380), the log2 fold change was 0.018.

Take KRAS (UniProt P01116): the log2 fold change is -0.021.

On to MDM1 (UniProt Q8TC05), for which the log2 fold change is -0.05.

LEPROT (UniProt O15243): the log2 fold change was 0.122.

For the target LYN isoform 2 (UniProt P07948), the log2 fold change was -0.035.

For LIMK1 (UniProt P53667), the log2 fold change was 0.068.

As for MRPL30 isoform 2 (UniProt Q8TCC3), the log2 fold change is 0.067.

LRRC7 (UniProt Q96NW7): the log2 fold change was 0.02.

For KRAS isoform 2 (UniProt P01116), the log2 fold change was -0.044.

Consider LRP1 (UniProt Q07954), for which the log2 fold change was -0.196.

For LRRC9 (UniProt Q6ZRR7), the log2 fold change is -0.044.

Regarding LY6E (UniProt Q16553), the log2 fold change was -0.02.

For the target MAPK7 (UniProt Q13164), the log2 fold change was -0.057.

For MED25 isoform 3 (UniProt Q71SY5), the log2 fold change is 0.06.

As for MAP4K4 isoform 6 (UniProt O95819), the log2 fold change was 0.003.

KIFC3 isoform 6 (UniProt Q9BVG8): the log2 fold change was -0.103.

As for LSM11 (UniProt P83369), the log2 fold change is -0.029.

Consider MAPKAP1 (UniProt Q9BPZ7), for which the log2 fold change was 0.141.

With KMT2B (UniProt Q9UMN6), the log2 fold change was -0.028.

For MRC2 (UniProt Q9UBG0), the log2 fold change was 0.011.

As to KLC1 isoform 10 (UniProt Q07866), the log2 fold change was 0.241.

Compound in the next assay: C1CN(CCC1(CC2=CC=C(C=C2)Cl)N)C3=NC=NC4=C3C=CN4
Described as above. In short, it runs like this:
as §1
In the case of MPDZ (UniProt O75970), the log2 fold change is 0.108.

Take KIF3C (UniProt O14782): the log2 fold change is 0.146.

Regarding LRIF1 (UniProt Q5T3J3), the log2 fold change was -0.009.

Turning to MEGF8 (UniProt Q7Z7M0), the log2 fold change is 0.071.

Turning to MAN2B2 (UniProt Q9Y2E5), the log2 fold change is 0.045.

As to MAP3K6 (UniProt O95382), the log2 fold change was -0.008.

MRPL27 (UniProt Q9P0M9): the log2 fold change is 0.019.

As to KIF18B (UniProt Q86Y91), the log2 fold change was 0.033.

As for LGALS3BP (UniProt Q08380), the log2 fold change was -0.171.

Consider KRAS (UniProt P01116), for which the log2 fold change is -0.008.

In the case of MDM1 (UniProt Q8TC05), the log2 fold change is -0.075.

On to LEPROT (UniProt O15243), for which the log2 fold change was 0.045.

As to LYN isoform 2 (UniProt P07948), the log2 fold change is -0.385.

Consider LIMK1 (UniProt P53667), for which the log2 fold change is -0.05.

For the target MRPL30 isoform 2 (UniProt Q8TCC3), the log2 fold change was 0.015.

Take LRRC7 (UniProt Q96NW7): the log2 fold change is 0.067.

Turning to KRAS isoform 2 (UniProt P01116), the log2 fold change was 0.015.

As to LRP1 (UniProt Q07954), the log2 fold change was -0.055.

Consider LRRC9 (UniProt Q6ZRR7), for which the log2 fold change was -0.07.

Regarding LY6E (UniProt Q16553), the log2 fold change was 0.025.

Regarding MAPK7 (UniProt Q13164), the log2 fold change is 0.032.

As for MED25 isoform 3 (UniProt Q71SY5), the log2 fold change was 0.073.

On to MAP4K4 isoform 6 (UniProt O95819), for which the log2 fold change was -0.078.

Consider KIFC3 isoform 6 (UniProt Q9BVG8), for which the log2 fold change was 0.158.

As for LSM11 (UniProt P83369), the log2 fold change is -0.055.

As to MAPKAP1 (UniProt Q9BPZ7), the log2 fold change was -0.181.

Consider KMT2B (UniProt Q9UMN6), for which the log2 fold change was -0.015.

MRC2 (UniProt Q9UBG0): the log2 fold change is 0.061.

For the target KLC1 isoform 10 (UniProt Q07866), the log2 fold change was -0.337.

Compound in the next assay: C1COCCN1CCN2C3=CC=CC=C3N=C2NC(=O)C4=CC(=CC=C4)[N+](=O)[O-] [IRAK-1-4 Inhibitor I]
Described as above. In short, it runs like this: as §1
As to MPDZ (UniProt O75970), the log2 fold change was 0.149.

On to KIF3C (UniProt O14782), for which the log2 fold change was -0.023.

For the target MRPL22 (UniProt Q9NWU5), the log2 fold change is -0.01.

For the target LRIF1 (UniProt Q5T3J3), the log2 fold change is -0.02.

Turning to MCUB (UniProt Q9NWR8), the log2 fold change is -0.12.

Regarding MEGF8 (UniProt Q7Z7M0), the log2 fold change was -0.36 (active).

MAN2B2 (UniProt Q9Y2E5): the log2 fold change was 0.009.

In the case of MRPL27 (UniProt Q9P0M9), the log2 fold change was -0.044.

For the target LRRIQ1 (UniProt Q96JM4), the log2 fold change is -0.083.

For KRAS (UniProt P01116), the log2 fold change was 0.007.

Consider MDM1 (UniProt Q8TC05), for which the log2 fold change is -0.043.

Turning to LEPROT (UniProt O15243), the log2 fold change was -0.036.

As to LYN isoform 2 (UniProt P07948), the log2 fold change was 0.493.

As to LIMK1 (UniProt P53667), the log2 fold change is 0.06.

As for MED28 (UniProt Q9H204), the log2 fold change was -0.012.

As to MRPL30 isoform 2 (UniProt Q8TCC3), the log2 fold change was 0.015.

In the case of LRRC7 (UniProt Q96NW7), the log2 fold change is 0.048.

Consider KRAS isoform 2 (UniProt P01116), for which the log2 fold change is 0.033.

METTL21A (UniProt Q8WXB1): the log2 fold change was -0.04.

As to MEX3A (UniProt A1L020), the log2 fold change is 0.168.

As for MED25 isoform 3 (UniProt Q71SY5), the log2 fold change was 0.073.

As to MAP4K4 isoform 6 (UniProt O95819), the log2 fold change was -0.049.

Take MME (UniProt P08473): the log2 fold change is 0.095.

Consider MAPKAP1 (UniProt Q9BPZ7), for which the log2 fold change was -0.19.
